This is one part of a sample in which hits are shown more often than they occur.
RBX1-CUL1 inh – inhibitors of human ROC1-CUL1 ubiquitin ligase activity; E3 ubiquitin-protein ligase RBX1 (Homo sapiens) + Cullin-1 (Homo sapiens), P62877+Q13616; in vitro K48 di-Ub FRET, acceptor:donor ratio, 45 min; inhibition, % at 10 µM; hit rate 0.6% among 140,000; in the data active = inhibition above about 25%
Target sequence (P62877 whole entry, looked up): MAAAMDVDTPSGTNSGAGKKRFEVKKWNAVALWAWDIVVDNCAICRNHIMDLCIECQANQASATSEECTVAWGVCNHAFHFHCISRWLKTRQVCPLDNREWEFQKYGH
Target sequence (Q13616 whole entry, looked up): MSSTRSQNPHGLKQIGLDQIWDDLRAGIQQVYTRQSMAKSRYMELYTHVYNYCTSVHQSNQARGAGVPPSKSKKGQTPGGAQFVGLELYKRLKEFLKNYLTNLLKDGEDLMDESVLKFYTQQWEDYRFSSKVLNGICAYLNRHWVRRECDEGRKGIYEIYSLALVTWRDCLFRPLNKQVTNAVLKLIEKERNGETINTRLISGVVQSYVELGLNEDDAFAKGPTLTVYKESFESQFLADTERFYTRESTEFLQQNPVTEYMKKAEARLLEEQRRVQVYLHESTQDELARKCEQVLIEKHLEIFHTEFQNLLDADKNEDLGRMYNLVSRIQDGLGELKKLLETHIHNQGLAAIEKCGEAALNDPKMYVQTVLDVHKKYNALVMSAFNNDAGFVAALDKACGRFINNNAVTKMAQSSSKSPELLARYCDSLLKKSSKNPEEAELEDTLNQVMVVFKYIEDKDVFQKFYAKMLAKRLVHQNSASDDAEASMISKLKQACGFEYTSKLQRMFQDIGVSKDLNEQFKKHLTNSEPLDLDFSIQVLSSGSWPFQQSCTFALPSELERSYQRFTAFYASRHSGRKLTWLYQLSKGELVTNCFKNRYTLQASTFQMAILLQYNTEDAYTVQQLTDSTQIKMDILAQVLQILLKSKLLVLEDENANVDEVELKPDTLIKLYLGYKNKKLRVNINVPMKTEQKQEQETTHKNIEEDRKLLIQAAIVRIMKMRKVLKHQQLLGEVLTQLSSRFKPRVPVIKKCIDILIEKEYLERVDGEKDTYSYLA
* = called active by the depositor.

SMILES	RBX1-CUL1 inh
CCOC(=O)c1c(C)sc(-c2c(-c3cccc(Cl)c3)[nH]c3c2c(=O)n(C)c(=O)n3C)c1O	45*
COc1ccc(Br)cc1CNc1ccc2[nH]c(=O)[nH]c2c1	1
O=C(COc1cccc2ccccc12)Nc1ccc(Cl)cc1C(=O)O	25*
CCOC(=O)c1c(NC(=O)c2cccs2)sc(C)c1-c1ccc(OC)cc1	3
CC1=NN(c2cccc(S(=O)(=O)O)c2)C(=O)C1	7
CC1=NN(c2ccccc2)C(=O)C1c1ccccc1 (stereo unspecified)	3
COCCn1cnc2cc(NC(=O)C3CCCCC3)cc(C(=O)N3CCN(C(C)=O)CC3)c21	5
CCOc1ccc(/C=c2/sc3n(c2=O)C(c2cc(OC)ccc2OC)C2=C(N=3)c3ccccc3CC2)cc1 (stereo unspecified)	7
CCN=C1CC=CC=C(C(=O)/C=C/c2ccc(Br)cc2)C1=O	86*
CC/C(=N\O)C1C(=O)C2=C(CCCC2)N(c2ccccc2)C1=O (stereo unspecified)	2
O=C1C=C(N2CCCCC2)c2ccccc2C1=O	80*
CCOc1ccc(OCc2ccc(C(=O)Nc3ccc(Cn4nc(C)cc4C)cc3)cc2)cc1	-8
COC1CCN(c2nc3nonc3nc2NCc2ccccc2)CC1	1
O=C(Nc1ccc(F)c(Cl)c1)C1CCN(C(=O)c2ccccc2F)CC1	6
NS(=O)(=O)c1ccc(NCc2ccccc2OCc2ccccc2F)cc1	-2
Cc1ccccc1C(=O)Nc1nc(-c2ccc(Br)cc2)cs1	-9
Cc1[nH]n(-c2ccccc2)c(=O)c1C(c1ccc(C(=O)O)cc1)c1c(C)[nH]n(-c2ccccc2)c1=O	-12
CCN(CC)CN1C(=O)S/C(=C/c2ccc(N(CC)CC)cc2)C1=O	10
COC(=O)c1scc([N+](=O)[O-])c1-c1c([N+](=O)[O-])csc1C(=O)OC	-1
CCn1c(COc2ccc(Cl)cc2)nnc1SCC(=O)Nc1c(C)cc(C)cc1C	6
Cc1ccc(/C=C/C(=O)Nc2cccnc2)o1	45*
COc1cc(/C=C2\C(=O)NN(c3ccc(C)cc3)C2=O)cc(OC)c1OC	1
O=C1C(=O)N(c2nnc(SCc3ccccc3F)s2)C(c2ccc(Cl)cc2)C1C(=O)c1cc2ccccc2o1 (stereo unspecified)	-2
Cc1ccc(CN2C(=O)S/C(=C\c3ccc(-c4ccc(C(=O)O)c(Cl)c4)o3)C2=O)cc1	69*
O=C(Nc1ccc(Cl)c(Cl)c1)NN1C(=O)CSC1=S	2
SMILES	RBX1-CUL1 inh
O=C1c2ccccc2N(c2ccccc2)C(=O)C1Sc1ccccc1 (stereo unspecified)	5
O=C1OC(c2ccc3ccccc3c2)=N/C1=C/c1ccc(-c2cc(Cl)ccc2Cl)o1	4
CCOc1ccc(C2C(C(=O)c3cc4ccccc4o3)C(=O)C(=O)N2c2nnc(SCc3ccccc3F)s2)cc1OC (stereo unspecified)	2
COc1cc(/C=C2\C(=O)NN(c3ccccc3)C2=O)cc(Br)c1OC(=O)C12CC3CC(CC(C3)C1)C2	27*
CC1=NN(c2ccc(S(N)(=O)=O)cc2)C(=O)/C1=C\c1ccc(N(C)C)cc1	7
COc1ccc(C(=O)Nc2nc3c(s2)Cc2cc(OC)ccc2-3)cc1	40*
O=C(/C=C/c1ccccc1)C1C(=O)C(=O)N(c2ccccn2)C1c1ccccc1 (stereo unspecified)	8
CC(C)c1ccc(OCC(=O)Nc2nc3ccccc3s2)cc1	6
Cc1ccc(N2NC(=O)/C(=C/c3ccc(N(C)CCC(C)C)cc3)C2=O)cc1C	17
COC(=O)c1c(C)sc(-c2c(-c3ccc4c(c3)OCCO4)[nH]c3c2c(=O)n(C)c(=O)n3C)c1O	13
COc1cc(/C=C2\C(=O)NN(c3ccccc3)C2=O)ccc1OCCOCCOc1ccccc1C	3
CC(C)(C)OC(=O)N1CC=C2C(C#N)C(=N)C(C#N)(C#N)[C@H](c3ccc(C(F)(F)F)cc3)[C@H]2C1 (stereo partly specified)	10
O=C1NN(c2ccccc2)C(=O)/C1=C/c1cccc(OCCCOc2ccc(Cl)cc2)c1	5
CCN=C1CC=CC=C(C(=O)/C=C/c2ccccc2OC)C1=O	87*
O=C(CSc1ccc(Cl)cc1)Nc1ccc(N2CCN(C(=O)c3cccs3)CC2)cc1	-4
COc1ccccc1C(=O)OC1CCCCC1O (stereo unspecified)	-1
CN1C(=O)C2C(=NC(=O)N2C)N(Cc2ccccc2)C1=O (stereo unspecified)	8
CC(C)CCOc1ccc(Br)cc1C(=O)O	6
CCN=C1CC=CC=C(C(=O)/C=C/c2cc(OC)ccc2OC)C1=O	8
COc1ccc(CCNc2ncnc3sc4c(c23)CCC4)cc1OC	3
COC(=O)c1ccc(CN2CCC3(CCCN(CC4CC4)C3=O)C2)cc1 (stereo unspecified)	1
COc1cc(C(=O)O)ccc1OC(=O)c1ccccc1OC(C)=O	3
CC(C)C(=O)Nc1nc2ccccc2s1	1
CCN(CC)CC(O)COc1ccc(CNCc2ccc(F)cc2)cc1OC (stereo unspecified)	-4
CCOc1cc(/C=C2\C(=O)NN(c3ccccc3)C2=O)cc(Br)c1OCCCOc1ccc(C)cc1	17
SMILES	RBX1-CUL1 inh
CC(=O)c1cccc(NC(=O)c2ccc(Cl)c(S(=O)(=O)N3CCOCC3)c2)c1	34*
Cc1ccc(S(=O)(=O)N=C2C=C(C3C(=O)CC(C)(C)CC3=O)C(=O)c3ccccc32)cc1	-2
Cc1[nH]n(-c2ccccc2)c(=O)c1C(c1ccc2c(c1)OCO2)c1c(C)[nH]n(-c2ccccc2)c1=O	46*
O=C1NN(c2ccc(F)cc2)C(=O)/C1=C/c1ccccc1O	2
Cc1cc(C(=O)O)ccc1-c1ccc(/C=C2\SC(=O)N(CC(=O)N3CCCC3)C2=O)o1	10
COc1ccc(CCN2CCCC(CN(C)Cc3cccc(C(C)=O)c3)C2)cc1 (stereo unspecified)	-9
CCOC(=O)c1cccc(NC(=O)c2ccc(Br)cc2Br)c1	1
OCCNc1cc2nccnc2cc1F	-6
CN1C[C@@H]2C[C@@H](c3ccccc3C(F)(F)F)N3CCC[C@@]23C1=O	6
COC(=O)c1ccc(N2NC(=O)/C(=C/c3ccc(C)cc3)C2=O)cc1	27*
O=C(c1ccc(Cl)s1)N1CCN(C2CCCCC2)CC1	72*
O=C(Nc1cc(C(F)(F)F)ccc1N1CCCCC1)Nc1cccc2ccccc12	1
CC(C(=O)O)N1C(=O)/C(=C\c2ccco2)SC1=S (stereo unspecified)	53*
C(/C=C/c1cccc2ccccc12)=C\c1ccccc1	-5
O=C1c2c(Cl)c(Cl)c(Cl)c(Cl)c2C(=O)C1C(c1ccccc1)c1ccccc1	62*
CCc1nn2c(-c3ccc(C(F)(F)F)cc3)nnc2s1	-5
CC(C)(C)C(=O)COC(=O)c1ccc(CNc2ccccc2)cc1	14
CCOC(=O)C1(Cc2cccc(OC)c2)CCCN(C(=O)C(=O)c2ccccc2)C1 (stereo unspecified)	-6
COc1cc(OC)c(OC)cc1/C=C1\C(=O)NC(=S)N(c2ccc(F)cc2)C1=O	6
N#Cc1ccc(NC(=S)NC(=O)C2CCC2)cc1	5
CN=C1CC=CC=C(C(=O)/C=C/c2cccc(C#N)c2)C1=O	49*
CCn1c(=O)c2c(nc3n(-c4cccc(Cl)c4)c(C)c(C)n23)n(C)c1=O	5
CC(C(=O)NCCc1cc(=O)[nH]cn1)N1C(=O)c2cccc3cccc1c23 (stereo unspecified)	-18
CC(C)(C)c1cc(Br)ccc1OCC(=O)Nc1ccccc1	0
Cc1cccc(NC(=O)COc2ccc(C3C4=C(CCCC4=O)OC4=C3C(=O)CCC4)cc2Cl)c1	-6
O=C1Oc2ccccc2C(=O)C1Sc1ccc(Cl)cc1 (stereo unspecified)	-1
CCOC(=O)c1c(-c2ccccc2)csc1NC(=O)CSc1cc(C)c2ccccc2n1	-1
COc1ccc(OC)c(C(=O)O)c1N	5
